Shown are actives, neighbours in structure and some others; about 12% of the full set was active somewhere.
G9a block: G9a (human) methyltransferase inhibition; G9a H3K9 monomethylation, AlphaScreen, 2 h; Q96KQ7; AID 504332; Potency, µM (highest dose often 102 µM), for inactives: at the highest dose activity, negative = inhibition, most hits filed as inhibitors; actives 8.8% (n = 350,000); note: % is set by controls: 0 for no effect and ±100 for the full control effect; nearly all actives have a fitted effect of over 75% in size
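Readings reflect AlphaScreen signal from monomethyl-H3K9 antibody detection. HMT at 20 nM; substrate b-H3K9 500 nM; cofactor SAM 20 uM; 2 h RT reaction; compounds tested as titrations in qHTS with 15 min preincubation.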
Sfp inh: blocks B. subtilis Sfp PPTase activity; Q9F4F7; Biochemical Sfp PPTase activity, qHTS; Potency, µM, for inactives: largest response in the series, negative = inhibition, hits mostly inhibitors; actives 3.5% (n = 310,000);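 note: the enzyme is Sfp with the accession as filed and its product quenches rhodamine fluorescence; 0% = enzyme reaction without inhibitor and -100% = no enzyme wells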
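Reaction rates are the 30-min fluorescence difference (ex 525, em 598 nm) in wells containing 15 nM Sfp, 5 uM rhodamine-CoA and 12.5 uM BHQ-2-YbbR at pH 7.6 with 10 mM MgCl2.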
PLK1 PBD block: blocks phosphopeptide binding to human PLK1 polo-box domain | Plk1 PBD binding of FITC phosphopeptide, fluorescence polarization | Potency, µM, without a hit: max response, negative = inhibition, actives largely listed as inhibitors | actives 2.8% (n = 360,000); note: series mostly up to about 57 µM; % is set by controls: 0 for no effect and ±100 for the full control effect; nearly all actives have a fitted effect of over 65% in size
JMJD2A Tudor: JMJD2A Tudor domain (human) inhibition; AID 504339; Potency, µM (doses to about 114 µM), for the others: at the highest dose activity change, negative = inhibition, most hits filed as inhibitors; O75164; AlphaScreen JMJD2A-Tudor / H3K4me3 peptide binding; actives 4.4% (n = 390,000); note: % is set by controls: 0 for no effect and ±100 for the full control effect; nearly all actives have a fitted effect of over 50% in size
HP1b chromo inh: blocks HP1-beta chromodomain binding to methylated histone tails | AlphaScreen HP1-beta / biotin-H3K9me3 peptide binding | Potency, µM (series often up to 114 µM), for inactives: top-dose activity change, negative = inhibition, actives largely listed as inhibitors | AID 540317 | P83916 | actives 0.56% (n = 390,000); note: nearly all actives have a fitted effect of over 70% in size
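Compound inhibition of the preformed complex between 50 nM HP1-beta and 50 nM biotinylated H3K9me3 peptide was read by AlphaScreen. Buffer was PBS pH 7.4 with 0.01% Tween-20. Incubations ran 30 min at room temperature, with 10 ug/mL donor/acceptor beads.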
BAZ2B inh: blocks human BAZ2B. Q9UIF8. AlphaScreen BAZ2B-H3K14Ac peptide displacement. Potency, µM (doses to about 114 µM), for inactives: at the highest dose activity change, negative = inhibition, hits mostly inhibitors. actives 4.4% (n = 360,000); note: % is set by controls: 0 for no effect and ±100 for the full control effect; nearly all actives have a fitted effect of over 60% in size
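Inhibition is scored as reduced AlphaScreen emission. The BAZ2B/b-H3(5-23)K14Ac complex (50 nM each) in PBS pH 7.4, 0.01% Tween-20 meets compound (up to 110 uM) for 30 min at RT before bead addition.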
* hit, by the source's call; ? = inconclusive; . = no result shown; [ ] = dose if it differs, or a comment. Calls come from the whole dose curve; as a rule, active = well fitted curve in the direction sought with a large enough effect; inconclusive = small, poorly fitted or top-dose-only effect, or another doubt; inactive = no such curve, though single readings can be large; an effect the other way counts as inactive or inconclusive. Potency is the fitted concentration of half-maximal effect.

SMILES	G9a block	Sfp inh	PLK1 PBD block	JMJD2A Tudor	HP1b chromo inh	BAZ2B inh
CCOC(=O)N1CCN(C(=O)c2ccc3nc(N4CCC(C)CC4)sc3c2)CC1	20%[0.0925 µM]	-3%	-7%	-13%	7%	-1%
N#Cc1c(-c2c(Cl)cccc2Cl)noc1/C=C/Nc1ccc(C(=O)O)cc1	-37%	5%	?	-35%	12%	?
COCCNC(=O)/C(C#N)=C/c1ccc(N2CCOCC2)o1	?	-11%	85%	-5%	7%	-8%
CC12CCC(C(=O)NNc3ccc([N+](=O)[O-])cc3)(CC1=O)C2(C)C (stereo not given)	8%[59 µM]	-26%	-17%	-11%	22%	-3%
COc1cc(NC(=O)CN2C(=O)C(c3ccc(C)cc3)=NC23CCCCCC3)cc(OC)c1	5%[59 µM]	.	.	-4%	25%	-1%
Cc1cc(C)c2nc(-c3ccccn3)cc(C(=O)NCCc3ccc(S(N)(=O)=O)cc3)c2c1	35µM*	28µM*	30µM*	-17%	15%	9%
Cc1nc(C)c(-c2ccc(SCC(=O)Nc3ccccc3)nn2)s1	79µM*	16%	-3%	8%	33%	-1%
Cc1nc(CCN2C(=O)c3ccccc3C2=O)n[nH]1	?	-4%	7.5µM*	25µM*	-9%	?
Cc1cc2c(c(=O)n1Cc1ccccc1)C1O[C@](c3ccsc3)(Cc3cc(C#N)ccc31)O2	17%[2.33 µM]	0%	.	.	.	-37%[22.9 µM]
CC(=O)c1ccc(NC(=O)c2sc(-n3nc(C)c(Cc4ccc5c(c4)OCO5)c3C)nc2C)cc1	-17%[59 µM]	.	.	79µM*	12%	-31%
CCCOc1ccc(-c2nonc2NC(=O)COc2ccc(C)cc2)cc1OCCC	2%[59 µM]	.	.	7%	23%	1%
CSCC[C@H](NC(=O)[C@H](Cc1ccccc1)NC(=O)[C@H](Cc1cnc[nH]1)NC(=O)CNC(=O)[C@@H](NC(=O)[C@H](C)NC(=O)[C@H](Cc1c[nH]c2ccccc12)NC(=O)[C@H](CCC(N)=O)NC(=O)[C@@H]1CCCN1C(=O)[C@@H](NC(=O)[C@@H]1CCC(=O)N1)C(C)C)C(C)C)C(N)=O	.	2%	.	.	.	.
CNC1C(O)C(OC2C(N)CC(N)C(OC3OC(CN)=CCC3N)C2O)OCC1(C)O (stereo not given)	2%[12.7 µM]	14%	.	.	.	.
Cc1ccc(S(=O)(=O)N2CCCC(C)C2)cc1 (stereo not given)	69%	15%	-1%	24%	58%	4%
NCCO/C=C/[C@H](N)C(=O)O	31%[59 µM]	-5%	.	.	.	.
CCOC(=O)c1c(-c2ccc(C)cc2)csc1NC(=O)CCN1CCOCC1	10µM*	?	-10%	6.3µM*	?	32µM*
CCCCN(CCCNC(=S)NCCCc1cnc[nH]1)c1ccc(Br)cn1	.	.	.	50µM*	.	.
O=C(CSc1cccc[n+]1[O-])Nc1cc2c(cc1Cl)C(=O)c1ccccc1C2=O	7.9µM*	?	-30%	?	6%	?
CN(CC(=O)Nc1ccc(F)cc1)CC(=O)N1CCCCCC1	-80%[12.7 µM]	.	4%	4%	30%	-5%
CCOC(=O)CN1C(=O)N(CC)C(C)=C(C(=O)OC)[C@@H]1c1ccccc1	43%[59 µM]	-1%	-1%	-11%	31%	-2%
CCCCNc1nc(C)c(C(C)=O)cc1C#N	1%	13%	-10%	-6%	0%	-25%
O=[N+]([O-])c1ccc(NC(c2ccccc2)c2ccc3cccnc3c2O)cc1 (stereo not given)	.	.	-1%	?	-13%[57 µM]	.
CCOc1ccccc1CNC(=O)CCCc1cn(C)c2ccccc12	50µM*	8%	3%	?	-6%	?
COc1cccc(C(=O)Nc2cc(Cl)c(O)c(Cl)c2)c1	45µM*	8%	-10%	-15%	21%	-24%
CCOC(=O)c1cnc(SCC(=O)N2CCC(C(N)=O)CC2)nc1N	50µM*	-23%	-21%	3%	49%	-28%
SMILES	G9a block	Sfp inh	PLK1 PBD block	JMJD2A Tudor	HP1b chromo inh	BAZ2B inh
CCOc1cccc(C2C(C(=O)c3ccco3)=C(O)C(=O)N2Cc2ccncc2)c1 (stereo not given)	35µM*	-23%	0%	?	19%	-8%
CC(C)(C)C(=O)Nc1ccc2c(c1)OCCOCCOc1cc(NC(=O)C(C)(C)C)ccc1OCCOCCO2	3%	30%	2%	-8%	39%	-12%
Nc1ccc2ncccc2c1N	-9%[59 µM]	6.3µM*	2%	-36%	37%	?
Cc1nccc(-c2cccc(N/N=C(\C#N)C(=O)c3ccccc3)c2)n1	?	3%	-11%	?	-5%	-28%
Cc1nn(S(=O)(=O)c2cccc([N+](=O)[O-])c2)c(C)c1S(=O)(=O)N1CCOCC1	-4%[59 µM]	17%	-21%	79µM*	84%	-27%
O=C(O)c1cccc(Cn2c(Cl)c(/C=N/NC(=O)c3ccccc3)sc2=O)c1	31%[0.501 µM]	12%	-6%	-2%	41%	-29%
CC1CCc2c(sc3nnn(CCCCOc4ccc(Cl)cc4)c(=O)c23)C1 (stereo not given)	13µM*	.	.	?	74%	-24%
O=C(c1ccc2nc(N3CCCCC3)sc2c1)N1CCN(c2ccccn2)CC1	56µM*	-2%	-5%	-29%	54%	-31%
COc1ccc2[nH]c3c(C)c4ccncc4c(C)c3c2c1	40µM*	16µM*	-8%	-31%	16%	?
CC1CCCC(C)N1CC(O)COC1CCC(C(C)(C)C)CC1 (stereo not given)	.	-4%	-11%	-16%	27%	3%
COc1cc(O)c(C(=O)c2ccccc2)cc1O	.	11µM*	.	.	.	.
O=C(NCCc1ccccc1)c1ccc2c(c1)OCCO2	.	16%	-8%	-11%	42%	3%
O=C(OCc1cnc(Cl)s1)c1c(F)cccc1F	12%	12%	24µM*	?	43%	13%
CC(=O)[C@@H]1[C@@H]2C(=O)N(C3CCCCC3)C(=O)[C@@H]2C2c3ccccc3C=CN21 (stereo not given in full)	-41%[0.501 µM]	-29%	.	.	.	?
S=C1Cc2ccccc2C(c2ccc(Cl)cc2)N1 (stereo not given)	?	11%	?	?	?	?
CCc1ccc(O)c(N=Cc2cccc(C)c2O)c1	2.5µM*	-20%	0%	?	-3%	-34%

Compound activity as filed in PubChem BioAssay.
